20 molecules from PubChem BioAssay AID598 (SRMLSC, 2007) can be followed below.

Hit rate of the full screen: of about 85,000 compounds, about 5,100 (6%) were called active. The full list was thinned out, with actives kept by preference. Unmarked numbers belong to inactive results.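 The calls were made as follows: active = viability at or below 40%; inactive = viability above 40%.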

The nature of the assay: H69AR cell viability reduction – human, 86K library, primary screen (AID 598).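 Also: multidrug resistant small cell line overexpressing MRP-1 efflux transporter; 100% = mean luminescence of untreated control wells.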 The settings on record: H69AR lung tumor viability, ATP luminescence, 72 h; at 10 µM; hits give low values.
For orientation: viability means a read-out of living cells in per cent, often relative to untreated cells. For `CN(C)C(=O)NC(O)C(Cl)(Cl)Cl` (stereo not given), the viability is 103%.
Turning to `COc1cc(Cn2c(N)c(C(=O)NCc3ccco3)c3nc4ccccc4nc32)cc(OC)c1OC`, the viability was 9.48% (active).
The value for `CCC(=NCc1ccco1)c1c(O)n(Cc2ccccc2)c(=O)[nH]c1=O` was 71.1%; that for `CCOc1ccc(CN(CCCl)CCCl)cc1C(=O)OC` was 54.1%.
In the case of `CC(=O)c1c(O)n(C2CCCCCC2)c(=O)[nH]c1=O`, the viability was 88.7%.
Turning to `c1cc2c(cc1CCNC1CCCCCC1)OCO2`, the viability was 73.7%.
`CCOC(=O)c1c(N)n(CCN2CCOCC2)c2nc3ccccc3nc12`: the viability was 92.9%.
Turning to `CCN(N=Nc1nonc1OC)c1nonc1OC`, the viability was 95.7%.
The value for `CC(=O)c1c(C)n(C(C)C)c2ccc(O)cc12` was 98.6%; that for `COc1ccc(CCn2c(O)c(C=NCCCn3ccnc3)c(=O)[nH]c2=O)cc1OC` was 87.2%; that for `Cc1ccc(N(C)C(=O)Oc2cccc3ccc(C)nc23)cc1` was 90%.
On to `CCCCn1c(O)c(C(CC)=NCc2ccco2)c(=O)[nH]c1=O`, for which the viability was 76.8%.
On to `CCCCCn1c(=O)c(C(=O)NCc2ccccn2)c(O)c2ccccc21`, for which the viability is 20.3% (active).
Consider `COc1ccc(-c2nc(CS(=O)CC(=O)N3CCC4(CC3)OCCO4)c(C)o2)cc1` (stereo not given), for which the viability was 92.7%.
In the case of `CCC(=NCCc1ccccc1)c1c(O)n(C2CCCCC2)c(=O)[nH]c1=O`, the viability is 25.3% (active).
Take `CCOC(=O)c1c(N)n(Cc2ccccc2)c2nc3ccccc3nc12`: the viability is 74.2%.
For the molecule `O=C(CCCn1c(=O)[nH]c2cc(Cl)ccc2c1=O)N1CCC2(CC1)OCCO2`, the viability is 82.2%.
In the case of `Cc1ccc(Cn2c(C)c3cnn(CC(=O)N4CCC5(CC4)OCCO5)c(=O)c3c2C)cc1`, the viability was 37.9% (active).
Consider `Cn1c(O)c(C=NCCN2CCNCC2)c(=O)n(C)c1=O`, for which the viability was 93.2%.
For `COc1ccc(CN2CCN(c3ccccc3F)CC2)c(OC)c1`, the viability is 78.7%.
